From PubChem BioAssay (Tox21)
Results filed as inconclusive are left out. Where a call stands in place of a potency, no number is given. Calls of active or inactive are those of the source. Calls follow the shape of the dose curve; as a rule, active = well fitted inhibition curve with a large enough effect in the repeat runs; inconclusive = weak or mixed curves, or effect the other way; inactive = no such curve, though single readings can be large or run the other way.

test: qHTS assay to identify small molecule antagonists of the retinoic acid receptor (RAR) signaling pathway (AID 1159552; also: nearly all actives have a fitted effect of over 50% in size); details: C3RL4 RARE luciferase reporter, retinol-stimulated, 6 h; series mostly up to 92.4 µM
Source text: National Center for Advancing Translational Sciences [NCATS]
NIH Chemical Genomics Center [NCGC]
U.S. Environmental Protection Agency [EPA]
National Institutes of Environmental Health Sciences [NIEHS]
National Toxicology Program [NTP]
U.S. Food and Drug Administration [FDA]
All-trans Retinoic acid (atRA) is the potent natural metabolite of retinol and plays an important role in normal embryonic development and maintenance of cellular phenotype in adult animals. atRA is the activating ligand for the retinoic acid receptors (RARs) which form heterodimers with retinoid X receptors (RXRs) on the retinoic acid response element (RARE). Through activation of the RAR/RXRs nuclear receptors, atRA regulates the transcription of a large number of protein-coding genes and regulatory RNAs. Intracellular levels of atRA are controlled by the retinol signaling pathway (RSP) that regulates the biosynthesis and catabolism of atRA to maintain physiological levels. Chemicals that interfere with the RSP can cause abnormal intracellular levels of atRA and therefore are potential developmental toxicants. To assess compounds for the potential adverse effect on embryonic development through interfering with retinol signaling, a cell-based RARE luciferase reporter gene assay was used. C3RL4 cell line (OARSA/CFSAN/FDA, Laurel, MD) was used to screen Tox21 10K compound library for identifying inhibitors of the RSP.
Tox21 Assay Protocol Summary:
C3RL4 cells were seeded at 1,000/well in 4 uL of assay medium into white solid 1,536-well tissue culture plates (Greiner Bio-One North America Inc. Monroe, NC) using a Multidrop Combi (Thermo Scientific, Waltham, MA) dispenser. After incubation at 37 C and 5% CO2 for an overnight, 23 nL of compounds dissolved in DMSO, positive control or DMSO only were transferred by a Pintool station (Kalypsys, San Diego, CA). One ul of 1 uM (final concentration) of Retinol was added right after the compound addition by using a Flying Reagent Dispenser (FRD) (Aurora Discovery, San Diego, CA). After 6 hr incubation at 37 C and 5% CO2, 5 uL of Amplite Luciferase reagent (AAT Bioquest Inc. Sunnyvale, CA) was added to each assay plate using an FRD. Luminescence was quantified on a ViewLux plate reader (PerkinElmer, Waltham, MA) after 30 min incubation at room temperature.
Potency is read from the fitted curve at half-maximal effect.

| Compound | Potency |
| --- | --- |
| COC(=O)c1ccccc1S(=O)(=O)NC(=O)N(C)c1nc(C)nc(OC)n1 | inactive |
| CC1(C)COP(Oc2ccccc2)OC1 | inactive |
| C[C@]12CC[C@H]3[C@@H](CC=C4C[C@@H](O)CC[C@@]43C)[C@@H]1CC[C@@H]2O | inactive |
| COP(=S)(OC)Oc1c(Cl)cc(C)cc1Cl | inactive |
| CCN(CC)CCOC(=O)C(C)(c1ccccc1)c1ccccc1 | inactive |
| CC(C)(C)C(=O)C(Oc1ccc(Cl)cc1)n1cncn1 (stereo not given) | inactive |
| C[N+](C)=CCl | inactive |
| ClCCOCOCCCl | inactive |
| C#C[C@]1(O)C=C[C@H]2[C@@H]3CCC4=CC(=O)CC[C@@H]4[C@H]3CC[C@@]21CC | 11.9 µM (active) |
| O=C1CN2CCOC2(c2ccccc2Cl)c2cc(Cl)ccc2N1 (stereo not given) | inactive |
| Clc1ccccc1N1CCNCC1 | inactive |
| CC(=O)CC(c1ccc(Cl)cc1)c1c(O)c2ccccc2oc1=O (stereo not given) | inactive |
| Cc1ncc(CNC(=O)N(CCCl)N=O)c(N)n1 | inactive |
| ClCC(Cl)(Cl)Cl | inactive |
| N#CC(Cl)(Cl)Cl | inactive |
| CCCCCCBr | inactive |
| CCS(=O)(=O)CCSP(=O)(OC)OC | inactive |
| CC(C)CP(=S)(S)CC(C)C | inactive |
| CCCSP(=S)(OCC)Oc1ccc(Cl)cc1Cl (stereo not given) | inactive |
| CC(C=O)Cc1ccc2c(c1)OCO2 (stereo not given) | inactive |

| Compound | Potency |
| --- | --- |
| C[C@H]1CCC[C@H](O)CCCCCc2cc(O)cc(O)c2C(=O)O1 | inactive |
| O=C1OC(=O)C2C1C1(Cl)C(Cl)=C(Cl)C2(Cl)C1(Cl)Cl (stereo not given) | inactive |
| CC(Oc1ccc(Oc2ncc(C(F)(F)F)cc2Cl)cc1)C(=O)O (stereo not given) | inactive |
| CCOP(=S)(OCC)Oc1nc(Cl)n(C(C)C)n1 | inactive |
| C[C@]12CC[C@H]3[C@@H](CCC4=CC(=O)CC[C@@]43C)[C@@H]1CC[C@@H]2C(=O)O | inactive |
| CCOP(=S)(OCC)Oc1ncn(-c2ccccc2)n1 | inactive |
| CC(C)(C)OC(=O)c1ncn2c1[C@@H]1CCCN1C(=O)c1c(Br)cccc1-2 | inactive |
| COC(=O)c1ccccc1S(=O)(=O)NC(=O)Nc1nc(C)cc(C)n1 | inactive |
| COC(C)(C)C | inactive |
| CC(C)[N+](=O)[O-] | inactive |
| O=[N+]([O-])c1cccc2cccnc12 | inactive |
| CCOP(=S)(Oc1cnc(C(C)(C)C)nc1)OC(C)C (stereo not given) | inactive |
| CCCCN(CCCCO)N=O | inactive |
| COC(=O)C(C)Oc1ccc(Oc2ccc(Cl)cc2Cl)cc1 (stereo not given) | inactive |
| O=C(N[C@H]1CN2CCC1CC2)c1cc2ccoc2cn1 | inactive |
| N#Cc1ccncc1 | inactive |
| Cc1cnc[nH]1 | inactive |
| Cc1cc(C)nc(Nc2ccccc2)n1 | inactive |
| CN1CCN(C(=O)O[C@H]2c3nccnc3C(=O)N2c2ccc(Cl)cn2)CC1 | inactive |
| CC(C1CC1)C(O)(Cn1cncn1)c1ccc(Cl)cc1 (stereo not given) | inactive |
